A short description of assay [1]: qHTS assay to identify aromatase inhibitors - cell viability counter screen (AID 743084).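 Note: cells stimulated with testosterone during compound exposure; nearly all actives have a fitted effect of over 55% in size.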 In general terms: qHTS replaces the single test concentration by a dilution series.
Assay [2] deals with Aryl hydrocarbon receptor (Homo sapiens) (UniProt P35869). Description: qHTS assay to identify small molecule that activate the aryl hydrocarbon receptor (AhR) signaling pathway (AID 743085).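 For activation: HG2L7.5c1 human HepG2 liver cells with stably integrated DRE-driven firefly reporter; series mostly up to about 70 µM.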 Note: nearly all actives have a fitted effect of over 15% in size. Note: potency is the fitted concentration of half-maximal effect. Summed up:
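Reporter assay in engineered HepG2 line HG2L7.5c1, whose plasmid carries twenty dioxin responsive elements upstream of firefly luciferase. Treatment lasted 24 h at 37C; ONE-Glo luminescence gauged induction.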

Assay [3] can be described thus: qHTS assay to identify small molecule that activate the aryl hydrocarbon receptor (AhR) signaling pathway - cell viability counter screen (AID 743086).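 Note: HepG2 liver cells carrying the AhR DRE luciferase reporter; series mostly up to about 70 µM; nearly all actives have a fitted effect of over 45% in size.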 Summed up: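 HepG2-AhR-luc (HG2L7.5c1) cells, 4000/well, were preincubated 5 h at 37C, exposed to compound in qHTS format for 24 hr at 37C, then given CellTiter-Fluor for 30 min; viability was read as fluorescence in the reporter wells.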

Assay [4] concerns the target Peroxisome proliferator-activated receptor gamma (Homo sapiens) (UniProt P37231). Description: qHTS assay to identify small molecule agonists of the peroxisome proliferator-activated receptor gamma (PPARg) signaling pathway (AID 743094; active = well fitted activation curve with a large enough effect in the signal ratio in the repeat runs, not every such curve was filed as active; the % refers to the signal ratio). Summed up: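 Following 5 h plating at 37C, PPARg-bla HEK293H cells receive compound or DMSO for 17 h; fluorescence intensity is recorded after LiveBLAzer B/G loading for 1 h at room temperature.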

The target is the same in assay [5]. Briefly: qHTS assay to identify small molecule antagonists of the peroxisome proliferator-activated receptor gamma (PPARg) signaling pathway (AID 743191; calls by dose curve; note: nearly all actives have a fitted effect of over 30% in size; note: potency is the fitted concentration of half-maximal effect). Summed up:
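GeneBLAzer PPARg UAS-bla HEK293H cells carrying a UAS-driven beta-lactamase reporter were plated at 3000 cells/well, preincubated 5 h at 37C, then given compound for 17 h at 37C; LiveBLAzer B/G FRET substrate was read after 1 h at room temperature.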

Assay [6] can be described thus: qHTS assay to identify small molecule antagonists of the peroxisome proliferator-activated receptor gamma (PPARg) signaling pathway - cell viability counter screen (AID 743194). Note: nearly all actives have a fitted effect of over 55% in size. As to conditions: Potency: co-treated with 50 nM rosiglitazone. Summed up:
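PPARg-UAS-bla HEK293H cells were plated, rested 5 h at 37 C, then treated with compounds plus rosiglitazone (50 nM final) for 17 h at 37 C; viability was then read by CellTiter-Glo luminescence after 30 min at room temperature.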

Assay [7] in a line: qHTS assay for small molecule agonists of the antioxidant response element (ARE) signaling pathway - cell viability counter screen (AID 743203; calls by dose curve; note: nearly all actives have a fitted effect of over 55% in size). Summed up:
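Compounds in DMSO were pinned onto ARE-bla HepG2 cells plated 5 hrs earlier at 2,000 cells/well. Sixteen hours later at 37C/5% CO2, CellTiter-Glo was added and luminescence measured after 30 min at room temperature.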

Assay [8] is described as follows: qHTS assay for small molecule activators of the heat shock response signaling pathway - cell viability counter screen (AID 743209). Note: nearly all actives have a fitted effect of over 50% in size. Summed up:
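Counter screen for cytotoxicity in HeLa HSE-bla reporter cells. Treatment was 5 h at 37 C; viability was detected by luminescent ATP assay (CellTiter-Glo) in the same wells as the beta-lactamase read.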

Assay [9] in a line: qHTS assay for small molecule activators of the heat shock response signaling pathway (AID 743210; active = well fitted activation curve with a large enough effect in the signal ratio in the repeat runs, with a control signal flat, not every such curve was filed as active; the % refers to the signal ratio; note: series mostly up to about 63 µM). Summed up:
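HSE-bla HeLa cells (beta-lactamase reporter under heat shock response elements) were exposed to compounds for 5 h at 37 C, then loaded with LiveBLAzer B/G FRET substrate for 2.5 h at room temperature before fluorescence reading.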

Assay [10] is described as follows: qHTS assay to identify small molecule agonists of the peroxisome proliferator-activated receptor delta (PPARd) signaling pathway - cell viability counter screen (AID 743211). Note: nearly all actives have a fitted effect of over 55% in size. Summed up:
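Multiplexed format: after the 2 h room-temperature LiveBLAzer B/G FRET step, CellTiter-Glo was added to the same wells. Luminescence after 30 min gave cell viability; compound exposure was 17 h at 37C.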

Assay [11] concerns the target Peroxisome proliferator-activated receptor delta (Homo sapiens) (UniProt Q03181). Description: qHTS assay to identify small molecule agonists of the peroxisome proliferator-activated receptor delta (PPARd) signaling pathway (AID 743212; calls by dose curve). Summed up: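 GeneBLAzer PPARd UAS-bla HEK293H cells (beta-lactamase reporter under UAS control), plated and rested 5 h at 37 C, then exposed to compounds in DMSO at 37 C; LiveBLAzer B/G FRET substrate added, 2 h room temperature, fluorescence read.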

Assay [12] in a line: qHTS assay to identify small molecule antagonists of the peroxisome proliferator-activated receptor delta (PPARd) signaling pathway - cell viability counter screen (AID 743213). Note: nearly all actives have a fitted effect of over 50% in size. Summed up:
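PPARd-bla HEK293H cells (3000/well) got compound plus 300 nM L165041 agonist for 17 h at 37 C. Viability in the same wells came from CellTiter-Glo luminescence after 30 min at room temperature.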

Assay [13] deals with Peroxisome proliferator-activated receptor delta (Homo sapiens) (UniProt Q03181). Briefly: qHTS assay to identify small molecule antagonists of the peroxisome proliferator-activated receptor delta (PPARd) signaling pathway (AID 743215; active = well fitted inhibition curve with a large enough effect in the signal ratio in the repeat runs, not every such curve was filed as active; the % refers to the signal ratio;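 note: cells stimulated with agonist L165041 at 300 nM final during compound exposure; series mostly up to about 62 µM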). Summed up:
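With L165041 present at 300 nM final, compounds were incubated 17 h at 37 C on PPARd UAS-bla HEK293H cells. A FRET-based beta-lactamase substrate was then applied for 2 h at room temperature and fluorescence intensity recorded.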

Assay [14] is described as follows: qHTS assay to identify small molecule agonists of the farnesoid-X-receptor (FXR) signaling pathway - cell viability counter screen (AID 743218). Note: nearly all actives have a fitted effect of over 45% in size. Summed up:
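After 16 h at 37 C with test compounds, FXR-bla HEK 293T cells were given LiveBLAzer B/G substrate for 2 h at RT and then CellTiter-Glo; luminescence was taken after 30 min.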

Assay [15] concerns the target Vitamin D3 receptor (Homo sapiens) (UniProt P11473). Description: qHTS assay to identify small molecule agonists of the vitamin D receptor (VDR) signaling pathway (AID 743222; calls by dose curve). Summed up: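 VDR-bla cells were seeded, left 4 h, treated with compounds in DMSO for 16 h, incubated 2 h at RT with B/G FRET substrate, and read for fluorescence.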
The target in assay [16] is Bile acid receptor (Homo sapiens) (UniProt Q96RI1). Briefly: qHTS assay to identify small molecule antagonists of the farnesoid-X-receptor (FXR) signaling pathway (AID 743217; active = well fitted inhibition curve with a large enough effect in the signal ratio in the repeat runs, not every such curve was filed as active; the % refers to the signal ratio). Summed up: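 In this cell-based antagonist screen, inhibition of CDCA-driven (50 uM final) UAS-beta-lactamase expression in HEK 293T cells was measured by FRET fluorescence following 16 h compound exposure at 37 °C.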

For assay [17] the target is unchanged. Description: qHTS assay to identify small molecule agonists of the farnesoid-X-receptor (FXR) signaling pathway (AID 743220; active = well fitted activation curve with a large enough effect in the signal ratio in the repeat runs, not every such curve was filed as active; the % refers to the signal ratio). Summed up:
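Beta-lactamase reporter under UAS control in GeneBLAzer FXR HEK 293T cells (5000/well) measured with LiveBLAzer FRET substrate after 2 h at room temperature. Compound exposure lasted 16 h at 37C.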

A short description of assay [18]: qHTS assay to identify small molecule antagonists of the farnesoid-X-receptor (FXR) signaling pathway - cell viability counter screen (AID 743221; active = well fitted cell-killing curve with a large enough effect in the repeat runs, not every such curve was filed as active; note: nearly all actives have a fitted effect of over 50% in size). Summed up:
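CellTiter-Glo, 30 min RT, luminescence; same wells as the LiveBLAzer FRET read. Cells: FXR-UAS-bla HEK 293T. Treatment: compound with chenodeoxycholic acid 50 uM final, 16 h at 37 C.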

Assay [19] concerns the target Vitamin D3 receptor (Homo sapiens) (UniProt P11473). Description: qHTS assay to identify small molecule antagonists of the vitamin D receptor (VDR) signaling pathway (AID 743223; active = well fitted inhibition curve with a large enough effect in the signal ratio in the repeat runs, not every such curve was filed as active; the % refers to the signal ratio). Summed up: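 After VDR-bla cells are plated and left 4 h at 37C, DMSO-dissolved compounds and 3 nM (final) calcitriol agonist are added. Incubation continues 16 h at 37C; FRET beta-lactamase substrate then develops 2 h at room temperature.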

The nature of assay [20]: qHTS assay for small molecule agonists of the antioxidant response element (ARE) signaling pathway (AID 743202; active = well fitted activation curve with a large enough effect in the signal ratio in the repeat runs, not every such curve was filed as active; the % refers to the signal ratio). Summed up:
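Read-out: LiveBLAzer B/G FRET substrate fluorescence after 2 h at room temperature, following 16 h compound treatment at 37 C of HepG2 cells carrying an ARE-driven beta-lactamase reporter.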

Records with an inconclusive call do not appear. A number with no mark means an inactive call. The source made the active and inactive calls. Unless noted, calls come from the whole dose curve; as a rule, active = well fitted curve in the direction sought with a large enough effect in the repeat runs; inconclusive = weak or mixed curves; inactive = no such curve, though single readings can be large; an effect the other way counts as inactive or inconclusive.

Sequence of Vitamin D3 receptor (Homo sapiens) (P11473 whole entry, looked up): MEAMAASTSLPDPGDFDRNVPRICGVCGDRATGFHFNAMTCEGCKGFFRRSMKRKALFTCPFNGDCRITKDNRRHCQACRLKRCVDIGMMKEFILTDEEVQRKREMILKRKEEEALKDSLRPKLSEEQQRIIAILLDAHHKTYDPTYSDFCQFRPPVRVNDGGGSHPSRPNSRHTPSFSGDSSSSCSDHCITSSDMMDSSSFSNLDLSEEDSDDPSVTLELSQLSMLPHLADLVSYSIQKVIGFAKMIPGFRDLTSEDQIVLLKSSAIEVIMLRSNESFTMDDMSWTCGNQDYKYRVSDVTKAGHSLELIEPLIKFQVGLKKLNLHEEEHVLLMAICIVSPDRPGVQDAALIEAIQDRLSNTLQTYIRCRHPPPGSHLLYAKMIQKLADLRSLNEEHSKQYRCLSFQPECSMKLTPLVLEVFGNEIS
Sequence of Peroxisome proliferator-activated receptor delta (Homo sapiens) (Q03181 whole entry, looked up): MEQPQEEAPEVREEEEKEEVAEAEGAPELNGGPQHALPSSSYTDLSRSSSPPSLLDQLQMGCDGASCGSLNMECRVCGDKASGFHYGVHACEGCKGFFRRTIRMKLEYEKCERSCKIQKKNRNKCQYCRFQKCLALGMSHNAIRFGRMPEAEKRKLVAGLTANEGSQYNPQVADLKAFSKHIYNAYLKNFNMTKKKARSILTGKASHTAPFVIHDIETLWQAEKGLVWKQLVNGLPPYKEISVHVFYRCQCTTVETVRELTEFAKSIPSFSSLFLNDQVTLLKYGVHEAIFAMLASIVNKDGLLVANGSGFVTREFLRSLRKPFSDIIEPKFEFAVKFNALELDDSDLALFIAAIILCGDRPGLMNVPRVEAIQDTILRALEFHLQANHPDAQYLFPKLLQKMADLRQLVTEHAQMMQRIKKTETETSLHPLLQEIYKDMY
Sequence of Bile acid receptor (Homo sapiens) (Q96RI1 whole entry, looked up): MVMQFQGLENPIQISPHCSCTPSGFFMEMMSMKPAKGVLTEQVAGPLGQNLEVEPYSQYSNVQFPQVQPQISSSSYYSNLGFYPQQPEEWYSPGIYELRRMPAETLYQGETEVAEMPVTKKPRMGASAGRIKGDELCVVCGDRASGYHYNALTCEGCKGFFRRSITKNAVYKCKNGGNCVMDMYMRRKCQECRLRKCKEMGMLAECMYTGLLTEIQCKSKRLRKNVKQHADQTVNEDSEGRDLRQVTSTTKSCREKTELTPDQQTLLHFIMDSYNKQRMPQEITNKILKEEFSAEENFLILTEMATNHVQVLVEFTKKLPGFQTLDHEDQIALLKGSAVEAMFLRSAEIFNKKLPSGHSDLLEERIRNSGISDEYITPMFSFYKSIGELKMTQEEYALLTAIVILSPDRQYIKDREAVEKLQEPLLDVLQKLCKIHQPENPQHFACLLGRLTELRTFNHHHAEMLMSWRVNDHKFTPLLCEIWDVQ
Sequence of Aryl hydrocarbon receptor (Homo sapiens) (P35869 whole entry, looked up): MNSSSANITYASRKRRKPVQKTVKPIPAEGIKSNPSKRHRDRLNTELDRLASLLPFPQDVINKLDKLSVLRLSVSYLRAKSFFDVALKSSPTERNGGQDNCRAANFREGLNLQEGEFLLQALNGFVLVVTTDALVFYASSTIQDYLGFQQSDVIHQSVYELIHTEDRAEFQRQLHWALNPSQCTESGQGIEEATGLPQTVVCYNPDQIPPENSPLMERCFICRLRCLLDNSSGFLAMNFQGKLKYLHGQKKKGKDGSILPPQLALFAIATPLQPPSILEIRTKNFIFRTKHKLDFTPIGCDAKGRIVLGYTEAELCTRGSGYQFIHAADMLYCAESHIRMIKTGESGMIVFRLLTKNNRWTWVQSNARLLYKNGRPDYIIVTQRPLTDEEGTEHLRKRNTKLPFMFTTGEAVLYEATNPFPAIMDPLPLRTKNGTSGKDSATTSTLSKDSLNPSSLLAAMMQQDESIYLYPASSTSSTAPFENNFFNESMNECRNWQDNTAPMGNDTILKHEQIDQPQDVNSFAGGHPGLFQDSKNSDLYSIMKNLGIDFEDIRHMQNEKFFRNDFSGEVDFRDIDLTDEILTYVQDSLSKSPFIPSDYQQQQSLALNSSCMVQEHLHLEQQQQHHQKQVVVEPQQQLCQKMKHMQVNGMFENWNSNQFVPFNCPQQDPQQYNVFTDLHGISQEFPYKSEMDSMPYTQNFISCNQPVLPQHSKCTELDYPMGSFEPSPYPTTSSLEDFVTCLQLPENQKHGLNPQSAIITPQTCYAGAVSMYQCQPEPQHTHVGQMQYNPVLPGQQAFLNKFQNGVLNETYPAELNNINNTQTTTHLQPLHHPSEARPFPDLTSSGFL
Sequence of Peroxisome proliferator-activated receptor gamma (Homo sapiens) (P37231 whole entry, looked up): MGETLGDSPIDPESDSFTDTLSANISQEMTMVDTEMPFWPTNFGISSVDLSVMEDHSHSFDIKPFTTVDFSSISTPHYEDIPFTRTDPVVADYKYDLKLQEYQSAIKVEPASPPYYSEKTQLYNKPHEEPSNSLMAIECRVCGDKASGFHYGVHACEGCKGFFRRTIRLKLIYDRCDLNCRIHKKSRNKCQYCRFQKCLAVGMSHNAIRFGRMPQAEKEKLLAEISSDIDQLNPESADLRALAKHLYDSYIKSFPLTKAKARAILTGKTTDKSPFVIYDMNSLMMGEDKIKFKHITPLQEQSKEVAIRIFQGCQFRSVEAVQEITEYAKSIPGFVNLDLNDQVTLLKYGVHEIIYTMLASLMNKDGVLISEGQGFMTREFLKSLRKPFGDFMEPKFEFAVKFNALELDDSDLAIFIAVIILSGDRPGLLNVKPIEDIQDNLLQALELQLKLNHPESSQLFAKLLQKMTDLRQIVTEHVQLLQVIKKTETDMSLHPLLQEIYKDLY

In the case of `O=C1C(Cl)C(CCl)CN1c1cccc(C(F)(F)F)c1` (stereo not drawn), the Potency result in [1], in assay [3], in assay [4], in assay [6], in assay [7] and in assay [8] was “inactive” throughout. Besides, the Potency entry in assay [10], in assay [12], in assay [13] and in assay [14] was “inactive” throughout. Further, the results for the Potency in [2] and in assay [5] were 48.6 µM (active) and 21.9 µM (active), respectively. Also, the outcome in assay [9], in [11] and in assay [15] was inactive.

For `NC(=O)C(Cl)(Cl)Cl`, the Potency entry in assay [1], in [2], in [3], in [4], in [5] and in assay [6] was “inactive” each time. Besides, the Potency result in [7], in assay [8], in assay [10], in assay [12], in [13] and in [16] was “inactive” in each case. Further, the Potency result in [14] and in [18] was “inactive” each time. In addition, the outcome in assay [9], in assay [11], in [17], in assay [15] and in [19] was inactive.

Take `COc1nn(C(=O)NS(=O)(=O)c2ccccc2OC(F)(F)F)c(=O)n1C`: the Potency result in [1], in [2], in [3], in [4], in [5] and in [6] was “inactive” each time. In addition, the Potency entry in assay [7], in assay [8], in assay [12], in assay [13], in assay [16] and in [14] was “inactive” throughout. Further, in [18], the Potency result is “inactive”. In addition, the compound was classed as inactive in assay [9], in assay [11], in assay [17], in assay [15] and in [19].

With `ClCC(Br)CBr` (stereo not drawn), the Potency result in assay [1], in assay [2], in [3], in assay [4], in assay [5] and in assay [6] was “inactive” each time. Further, the Potency entry in assay [20], in [7], in [8], in assay [10], in assay [12] and in assay [14] was “inactive” throughout. In addition, the Potency entry in [18] was “inactive”. Further, the compound was called inactive in assay [9], in assay [15] and in [19].

As for `Clc1cc(Cl)c(Cl)c(Cl)c1`, the Potency entry in assay [1], in assay [2], in [3], in assay [4], in assay [5] and in [6] was “inactive” in each case. Also, the Potency entry in assay [20], in [7], in assay [8], in assay [10] and in assay [18] was “inactive” each time. In addition, the result in assay [9], in [11], in assay [15] and in [19] was inactive.

Consider `N#CCC#N`, for which the Potency result in assay [1], in assay [2], in assay [3], in assay [4], in assay [5] and in assay [6] was “inactive” in each case. In addition, the Potency entry in assay [20], in assay [7], in [10], in assay [12] and in assay [14] was “inactive” throughout. In [15], the call was inactive.

On to `NC(=O)CI`, for which the Potency entry in [1], in assay [2], in [3], in [4], in assay [5] and in assay [6] was “inactive” each time. Also, the Potency result in assay [20], in [8], in assay [10], in [12] and in assay [18] was “inactive” each time. Further, the call in [9], in assay [11], in [15] and in assay [19] was inactive.

Consider `BrCC(Br)C1CCC(Br)C(Br)C1` (stereo not drawn), for which the Potency entry in assay [1], in assay [2], in assay [3], in [4], in [5] and in [6] was “inactive” each time. In addition, the Potency result in assay [7], in assay [8], in assay [10], in [14] and in [18] was “inactive” throughout. In addition, the compound was called inactive in [9].

Consider `COC(=O)c1cncn1C(C)c1ccccc1` (stereo not drawn), for which the Potency entry in assay [1], in assay [2], in [3], in [4], in assay [5] and in assay [6] was “inactive” in each case. For the same compound, the Potency result in assay [20], in [8], in [10], in [12], in assay [13] and in [14] was “inactive” in each case. Also, the Potency result in [18] was “inactive”. The compound was called inactive in assay [9], in [11] and in assay [19].

The values above are taken from PubChem BioAssay (Tox21).
